# The full list was thinned out, with hits kept by preference.
# PRC2 inh = blocks human EZH2/PRC2 H3K27 methylation; Q15910; hit rate 0.35% among 57,000; DELFIA TRF, 1 h; inhibition, % at 12.5 µM; AID 651548;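 active means mean inhibition of replicates at least 50% and every single replicate also reaching 50%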;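 further: dimethyl H3K27 on biotinylated H3 21-44 peptide detected by antibody; plate controls were median neutral control wells for no effect and median positive control wells for full effect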
# * marks the source's active call; other numbers are inactive results.
SMILES,PRC2 inh
Cc1ccc(NC(=O)CSc2nc3ccccc3s2)cc1Cl,47.7
CCn1c(SCC(=O)Nc2ccc(F)c(Cl)c2)nnc1-c1cccc(C)c1,1.3
COC(=O)C(CC#Cc1ccc2c(c1)[C@]1(C(=O)N2)[C@H](C(=O)N2CCCCCCC2)[C@H]2C(=O)O[C@H](c3ccccc3)[C@H](c3ccccc3)N2[C@@H]1c1ccccc1OCCO)C(=O)OC,-9.8
C=C1CC(O)C2C(=C)C(=O)OC2C2C(=C)C(OC3OC(CO)C(O)C(OC(=O)/C=C/c4ccc(O)c(O)c4)C3O)CC12 (centres undefined),76.3*
O=C(CCSc1nnc(-c2ccccc2)o1)Nc1ccc(F)cc1,-14.7
COc1ccc(C)cc1S(=O)(=O)N(C)CC(=O)Nc1ccccc1C(F)(F)F,12.6
Cc1cc(C)c(C#N)c(SCCS(=O)(=O)c2nc3ccccc3s2)n1,-6.7
COc1cccc(C#Cc2cnc3c(c2)C(=O)N([C@H](C)CO)C[C@@H](C)[C@H](CN(C)C(=O)C2CCCCC2)O3)c1,95.2*
CCOC(=O)CNc1nc2ccccc2n2cnnc12,0.4
CSc1ccccc1NC(=O)CSc1nnnn1-c1ccccc1C,15.2
COC(=O)c1ccc(NC(=O)CCC(=O)c2ccc(OC)cc2)cc1,-0.7
Cc1ccc(NC(=O)CCC(=O)c2ccc(Oc3ccccc3)cc2)cc1,52.3*
COC(=O)c1ccccc1NC(=O)c1cccc(NC(=O)COc2ccccc2)c1C,16.9
CCC1C/C(=C\c2sccc2C)C(=O)/C(=C/c2sccc2C)C1 (centres undefined),27.1
CS(=O)(=O)N(CC(=O)Nc1c(F)cccc1F)c1cc(Cl)c(Cl)cc1Cl,-22.4
O=C(CCCCCC(=O)N/N=C/c1nccs1)NO,0.4
Cc1ccc(-c2ccc3c(c2)O[C@H](CN(C)Cc2ccc(C(=O)O)cc2)[C@@H](C)CN([C@H](C)CO)S3(=O)=O)cc1,50.4*
CCn1c(SCC(=O)Nc2ccc(C)cc2C)nnc1-c1cccs1,-6.4
COC(=O)C1=CO[C@@H](O[C@@H]2O[C@H](CO)[C@@H](O)[C@H](O)[C@H]2O)C2C1CCC2(C)O (some centres undefined),17.7
COc1cc2c(cc1OC)CN(C(=O)CSc1ncnc3sc(C)c(C)c13)CC2,5.6
O=C(O)CCCCCCC(=O)Nc1ccc(C2CC(CSc3nc(-c4ccccc4)c(-c4ccccc4)o3)OC(c3ccccc3)O2)cc1 (centres undefined),91.5*
CCOc1cccc(-c2nnc(SCC(=O)n3c4c(c5ccccc53)CCCC4)n2C)c1,-6.7
CC(=O)CCC1C2C(O)C(C(C)C)C(OC(=O)/C=C/c3ccccc3)CC12C (centres undefined),-25.7
COC(=O)C(CC#Cc1ccc2c(c1)[C@]1(C(=O)N2)[C@H](C(=O)O)[C@H]2C(=O)O[C@H](c3ccccc3)[C@H](c3ccccc3)N2[C@@H]1c1ccc(OCCO)cc1)C(=O)OC,39.5
COc1cc2c(c(O)c1OC)C(=O)CC(c1ccc(O)cc1)O2 (centres undefined),10.6
SMILES,PRC2 inh
COc1cccc(NC(=O)CN(c2ccc(C)cc2C)S(C)(=O)=O)c1,1.9
CC(=O)c1cccc(NC(=O)C(C)NS(=O)(=O)c2ccc(C)cc2)c1 (centres undefined),-8.3
C=C(C(=O)O[C@@H]1O[C@H](CO)[C@@H](O)[C@H](O)[C@H]1O)[C@@H]1CC[C@@]2(C)C[C@H](O)C[C@@](C)(O)C2C1 (some centres undefined),64.1*
Cc1ccc(-c2noc(CSc3nc(C)c(C)c(=O)[nH]3)n2)cc1,17.0
C=CCN1C(=O)[C@@]2(O[C@@H](CCn3cc(CCO)nn3)[C@H]([Si](C)(C)c3ccc(OC)cc3)[C@H]2C)c2cc(N3C(=O)c4cccc5cccc3c45)ccc21,26.3
COc1cccc(C(=O)NC(NCC2CCCO2)(C(F)(F)F)C(F)(F)F)c1 (centres undefined),-9.0
COc1ccc(C)cc1S(=O)(=O)N1CCCC(C(=O)Nc2ccccc2F)C1 (centres undefined),-2.2
O=C(CSc1nc2cc3ccccc3cc2[nH]1)Nc1ccccc1Cl,34.7
O=C(/C=C/c1ccc(O)cc1)O[C@@H]1CC(O)(C(=O)O)C[C@@H](OC(=O)/C=C/c2ccc(O)cc2)C1O (some centres undefined),76.3*
c1cc(-c2nc(-c3ccc4c(c3)OCCCO4)cs2)ccc1-c1csnn1,-12.5
Cc1cc(C)c(S(=O)(=O)N(C)CC(=O)Nc2ccccc2F)c(C)c1,5.7
COc1ccc(CCNS(=O)(=O)c2cc(C)ccc2OC)cc1,-1.0
COc1ccc(NC(=O)CN(c2cc(Cl)c(Cl)cc2Cl)S(C)(=O)=O)c(OC)c1,-7.7
C[C@@H]1O[C@@H](O[C@H]2[C@H](Oc3cc(O)c4c(=O)cc(-c5ccc(O)cc5)oc4c3)O[C@H](CO)[C@@H](O)[C@@H]2O)[C@H](O)[C@H](O)[C@H]1O,-5.2
C[C@H](CO)N1C[C@H](C)[C@H](CN(C)Cc2ccc(C(=O)O)cc2)Oc2cc(/C=C/c3ccccc3)ccc2S1(=O)=O,52.1*
COC(=O)C(CC#Cc1ccc2c(c1)[C@]1(C(=O)N2)[C@H](c2ccccc2OCCO)N2[C@H](c3ccccc3)[C@H](c3ccccc3)OC(=O)[C@H]2[C@@H]1C(=O)O)C(=O)OC,69.2*

# Screening results from PubChem.
